The campaign covered roughly 1,300 compounds. About 10 (0.8%) were called active. No rule for the calls is given here. This excerpt belongs to a sample that is enriched for actives.
Target: Chaperone protein DnaK (Escherichia coli (strain K12)) (UniProt P0A6Y8)
Experiment: blockers of bacterial DnaK function – luminescence, E. coli K12, primary screen (AID 547);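 also: tested at 10 µM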
Conditions: DnaK chaperone assay, luminescence read-out; stronger effect = lower value

Row | Structure (SMILES) | luminescence
1 | NC(Cc1cc(O)c(O)cc1O)C(=O)O (stereo not given) | 1.2e+06 cps (active)
2 | Oc1ccc2c3c1O[C@H]1c4[nH]c5ccccc5c4C[C@@]4(O)C(C2)N(CC2CC2)CCC314 (stereo not given in full) | 2.5e+06 cps (inactive)
3 | CCCN(CCC)CCc1ccc(O)c(O)c1 | 2.6e+06 cps (inactive)
4 | CCN(CCCl)Cc1ccccc1Br | 2.7e+06 cps (inactive)
5 | N[C@@H](CCl)C(=O)O | 2.4e+06 cps (inactive)
6 | C[N+](C)(C)CC(=O)O | 2.7e+06 cps (inactive)
7 | CN(N=O)c1ccc(O)c(O)c1 | 951000 cps (active)
8 | NC(Cc1ccc(N(CCCl)CCCl)cc1)C(=O)O (stereo not given) | 2.5e+06 cps (inactive)
9 | CN(N=O)c1cc(O)ccc1O | 2.3e+06 cps (inactive)
10 | C[C@]12CC[C@H]3[C@@H](CCC4C[C@H](O)CC[C@@]43C)[C@@H]1CC[C@@H]2O (stereo not given in full) | 2.6e+06 cps (inactive)
